From PubChem
Rows were chosen to be rich in hits. Some 7% of all compounds tested hit in one or more screens of this group.
D3 ag: agonists of human D3 dopamine receptor; max activation, %; 410,000 compounds, 0.58% hits; D3R DiscoveRx beta-arrestin cells, luminescence, 90 min; in the data active = max activation above about 30%; also: 0% is about no effect
Target sequence (P35462 whole entry, looked up): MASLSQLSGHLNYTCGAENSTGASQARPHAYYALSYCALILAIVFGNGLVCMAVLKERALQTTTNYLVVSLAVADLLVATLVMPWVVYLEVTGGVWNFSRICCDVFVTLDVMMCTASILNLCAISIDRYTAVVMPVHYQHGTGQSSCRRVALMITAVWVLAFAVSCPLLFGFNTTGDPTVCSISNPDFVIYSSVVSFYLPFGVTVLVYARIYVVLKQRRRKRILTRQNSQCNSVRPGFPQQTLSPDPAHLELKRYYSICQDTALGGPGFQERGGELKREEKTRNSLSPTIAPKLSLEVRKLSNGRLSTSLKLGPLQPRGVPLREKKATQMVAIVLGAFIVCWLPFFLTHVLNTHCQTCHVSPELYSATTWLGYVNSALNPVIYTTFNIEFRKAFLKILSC
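Agonist-mode cell screen: cells plated at 1500/well and incubated overnight at 37 °C, then exposed to library compounds for 90 min at 37 °C. Detection reagent was added for 30–60 min at room temperature, and luminescence was read.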
D3 antag: blocks the human D3 dopamine receptor; P35462; D3R cells, DiscoveRx beta-arrestin luminescence, antagonist mode; active compounds read low; max response, negative = inhibition, %; 360,000 compounds, 2.5% hits; AID 652054; in the data active = max response below about -50%; inconclusive = no clear call, values can overlap the other calls; also: % is scaled to controls: 0 for no effect and ±100 for the full control effect
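Cells plated overnight at 1500 cells/well, then exposed to library compounds with dopamine controls for 90 minutes at 37 degrees C. DiscoveRx reagent added for 30–60 minutes at room temperature; luminescence read, quantitative HTS format.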
Integrin act MD: integrin-mediated muscular dystrophy alleviation activation; alpha7betagal myoblasts, beta-gal FDG fluorescence, 48 h; Potency, µM (series often up to 38.3 µM), without a hit: at the top dose activation, usual class: activators; 350,000 compounds, 0.064% hits;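 also: potency is read from the fitted curve at half-maximal effect; 100% = response of the positive control SU9516; nearly all actives have a fitted effect of over 60% in size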
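Alpha7betagal+/- myoblasts (passage 13) were plated 16-24 hr, then exposed to compounds (1:260 dilution of DMSO stock) for 48 hours at 37C. After MPER lysis, β-galactosidase reporter activity was read as FDG fluorescence (ex 480/em 540) after 30 minutes.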
S2 tox: reduces viability in counter-screen for ATXN expression inhibitors | S2 cells (HEK-293 line with an ATXN2-luciferase reporter) viability, CellTiter-Fluor protease fluorescence, 24 h | Potency, µM (series often up to 56.7 µM), usual class: cytotoxic | 400,000 compounds, 0.49% hits | AID 651635; also: potency is read from the fitted curve at half-maximal effect; nearly all actives have a fitted effect of over 40% in size
ATXN2 expr inh: ATXN2 expression inhibition; HEK-293 ATXN2-luciferase reporter, luminescence, 24 h; Potency, µM (doses to about 57 µM), for inactives: at the top dose activity change, negative = inhibition, actives largely listed as inhibitors; 360,000 compounds, 0.72% hits; also: potency is read from the fitted curve at half-maximal effect; % is scaled to controls: 0 for no effect and ±100 for the full control effect; nearly all actives have a fitted effect of over 55% in size
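qHTS (up to 57 uM final) was run with 24 h compound exposure of reporter cells at 37 °C. Each well was multiplexed: SteadyGlo luminescence measured ATXN2-luciferase expression after a fluorogenic Gly-Phe-AFC viability readout (25 uM final).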
IL1B secr inh: inhibitors of inflammasome signaling (IL-1 beta secretion) | THP-1 LPS/ATP IL-1B secretion, AlphaLISA, 16 h; active compounds read low | activity change, % at 57.5 µM | 360,000 compounds, 4.7% hits | AID 743279; in the data active = activity change below about -50%; inconclusive = mostly about -30% to -49%; also: % is scaled to controls: 0 for no effect and ±100 for the full control effect
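THP-1 cells pretreated 1 hr with compounds (up to 57.5 uM final), then stimulated with LPS (250 ng/mL final) plus ATP (1.25 mM final); secreted IL-1B measured by AlphaLISA after 16 hr, decreased signal indicating inhibition.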
* hit, by the source's call; i = inactive; ? = inconclusive; · = no result shown; [ ] = another dose, or the depositor's remark. Unless noted, calls follow the shape of the dose curve; as a rule, active = well fitted curve in the direction sought with a large enough effect; inconclusive = small, poorly fitted or top-dose-only effect, or another doubt; inactive = no such curve, though single readings can be large; an effect the other way counts as inactive or inconclusive.

SMILES	D3 ag	D3 antag	Integrin act MD	S2 tox	ATXN2 expr inh	IL1B secr inh
O=C(/C=C/c1ccc(F)cc1)NC(=S)NNC(=O)c1cnccn1	8.2	-27.4	5.9%	?	?	78.0
CC(C(=O)Nc1ccc(C#N)cc1)N(C)CC(=O)Nc1cccc(F)c1 (stereo not drawn)	2.3	0.0	3.98µM*	i	-1.9%	-19.6
CC(C)c1nc2c(s1)CCc1onc(-c3ccc(Cl)cc3)c1-2	31.7*	41.0	-5.2%	i	4.9%	7.0
O=[N+]([O-])c1ccc(N2CCCCC2)cc1	-7.5	-15.5	-5.8%	i	4.9%	·
COC(=O)c1ccccc1NC(=O)CN1CCc2ccccc2C1	-4.4	-15.0	-24.7%	i	1.9%	-13.5
COc1ccc(CCNC(=O)c2cccc3c2C(=O)N(C2CCCCC2)C3)cc1OC	5.3	43.0	-4.1%	i	-17.7%	-70.2*
CN(CC(=O)Nc1ccc2c(c1)OCO2)CC(=O)Nc1ccc(F)c(F)c1F	0.1	-3.6	-38.4%	i	5.0%	0.0
O=[N+]([O-])c1cc(Cl)ccc1NCCNS(=O)(=O)c1ccccc1	-19.1	-7.3	0.4%	i	8.1%	-57.5*
O=[N+]([O-])c1ccc(N2CCN(c3ccc(Cl)nn3)CC2)c(Cl)c1	-4.3	-23.1	9.5%	i	-13.6%	0.0
COc1ccc(N(C(=O)CCl)C(C(=O)NCCc2ccccc2)c2cccs2)cc1 (stereo not drawn)	-3.4	1.1	-55.7%	12.6µM*	28.2µM*	-108.0*
Cn1c(C(=O)NCCCN2CCN(c3ccccc3F)CC2)cc2c(=O)n(C)c3ccccc3c21	-0.9	-73.1*	-4.6%	?	-22.0%	?
CC1(C(=O)NCCC(F)(F)F)Cc2c(-c3cccc(C(N)=O)c3)ccnc2O1 (stereo not drawn)	-4.3	-59.3*	·	i	6.7%	-8.7
COc1ccc(NCC(O)COc2ccc(C(C)(C)C)cc2)cc1 (stereo not drawn)	-1.0	-19.6	-4.3%	?	-22.3%	-65.3*
COc1cc(N(C)C)ccc1C=c1c2ccccc2n2c1cc(-c1ccccc1)[n+]2C	-0.7	5.0	0.0%	11.9µM*	11.9µM*	-99.7*
CC(/C=N/n1c(-c2ccc(Cl)cc2)n[nH]c1=S)=C\c1ccco1	3.1	-14.9	4.9%	i	-9.1%	3.4
CCCCNCCCOc1ccc(C)cc1Br	0.3	-66.7*	-63.0%	?	·	·
CCOC(=O)c1sc2nc(C)nc(NCCc3ccccn3)c2c1C	4.8	-2.1	-13.2%	i	-26.8%	-54.7*
O=C(CN1CCC(C(=O)c2ccc(F)cc2)CC1)Nc1ccccc1	-27.6	-80.5*	-8.4%	i	-11.2%	-15.2
O=C(NCC1CC1)Nc1cccs1	0.0	-1.2	-24.4%	i	·	12.5
CC1=C(C(=O)Nc2cccnc2)C(c2cccc(F)c2)n2nc(SCc3ccccc3F)nc2N1 (stereo not drawn)	-6.9	·	·	i	-0.1%	·
COc1ccc(/C=C/C(=O)C2(O)CCCCC2)cc1	-3.8	-17.3	-30.6%	i	9.9%	-92.4*
CN1CC2(C)OC(=O)C(Cl)=C2CC1c1ccccc1 (stereo not drawn)	2.4	8.2	3.6%	i	7.7%	5.6
CC(C)(C)n1ncc2c(=O)n(CC(=O)Nc3ccc(Cl)cc3)cnc21	-14.4	-53.9*	16.7%	i	-9.4%	39.1
O=C(c1ccccc1)N1CCN(CC(O)COCC2CC=CCC2)CC1 (stereo not drawn)	-2.8	?	-6.4%	i	1.9%	2.1
O=C(CN1CCN(c2ccc(O)cc2)CC1)Nc1ccc2c(c1)OCCO2	30.2*	4.1	-8.6%	?	-5.9%[11.3 µM]	15.2
SMILES	D3 ag	D3 antag	Integrin act MD	S2 tox	ATXN2 expr inh	IL1B secr inh
COc1ccc(C2C3=C(CC(C)(C)CC3=O)Oc3ncn(CC(C)C)c(=N)c32)cc1 (stereo not drawn)	6.6	-1.9	19.4%	i	0.0%	-59.9*
Cc1ccc(C)c(S(=O)(=O)NCCCc2ccccc2)c1	0.3	7.2	-0.1%	i	-8.5%	-56.9*
Cc1ccc(C2(C)CC(C)(C)N(C(=O)CSc3nnc(C)s3)c3ccccc32)cc1 (stereo not drawn)	7.2	23.1	14.1%	i	-24.5%	-85.2*
CC(CNC(=O)CN1C(=O)NC2(CCCCC2C)C1=O)c1ccccc1 (stereo not drawn)	1.3	24.1	3.7%	i	2.3%	11.0
O=C(CCC(NC(=O)OCc1ccccc1)C(=O)O)OCc1ccccc1 (stereo not drawn)	-0.6	5.5	-21.9%	i	4.8%	0.0
COc1cccc(-c2cnc3c(NC=O)cc(-c4ccc(S(C)(=O)=O)cc4)cn23)c1	8.1	121.6	·	i	-20.6%	13.5
O=C(OCc1ccccc1)c1cnc(Cl)c(Cl)c1	2.2	-8.0	-15.7%	i	4.0%	-3.7
